Source: PubChem (Sanford-Burnham Center for Chemical Genomics)
TIM10 inh = inhibits growth of TIM10 yeast strain. S. cerevisiae TIM10 strain growth, BacTiter-Glo luminescence, 24 h. inhibition, % at 10 µM. actives 1.4% (n = 330,000);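 active = inhibition of 40% or more at the single tested concentration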;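 also: wild-type TIM10 isogenic control strain grown at permissive 25 °C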
NALP1 inh = inhibitors of NALP1 inflammasome in yeast | S. cerevisiae NALP1/ASC/caspase-1 growth, X-gal OD620, 72 h | inhibition, % at 10 µM | actives 0.61% (n = 280,000); in the data active = inhibition mostly above about 24%, no sharp cut-off; inactive = mostly below about 32%
NLRP3 yeast inh = inhibitors of NALP3 inflammasome in yeast | Yeast reconstituted NLRP3/ASC/caspase-1, beta-gal luminescence, 24 h | actives 0.39% (n = 330,000) | inhibition, % at 10 µM | AID 2825;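 active = inhibition of 50% or more; inactive = inhibition below 50%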
tim10-1 inh = inhibits growth of tim10-1 mutant yeast | S. cerevisiae tim10-1 ts strain growth, BacTiter-Glo, 24 h | inhibition, % at 20 µM | actives 2.2% (n = 330,000);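 active = inhibition of at least 40%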;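 also: mutant grown at 25 °C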
tim23-1 inh = inhibits growth of tim23-1 mutant yeast | S. cerevisiae tim23-1 growth, BacTiter-Glo luminescence, 24 h | inhibition, % at 20 µM | actives 1.3% (n = 330,000) | AID 463212;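 active = growth inhibition of the mutant yeast at or above 50%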;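 also: temperature-sensitive mutant grown at 25 °C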
NALP3 yeast conf = NALP3 inhibition confirmation in yeast; actives 81% (n = 1,300); AID 435006; inhibition, % at 10 µM; yeast expressing human NALP3, luminescence; shares compounds with NLRP3 yeast inh; in the data active = inhibition above about 48%
Casp1-ASC yeast = active in yeast caspase-1-ASC counter-screen for NALP3 inhibitors; AID 488784; inhibition, % at 10 µM; actives 66% (n = 1,000); shares compounds with NLRP3 yeast inh; yeast expressing Caspase-1-ASC, luminescence counter screen
NALP3 retest = retest-confirmed inhibitor of NALP3 in yeast | shares compounds with NLRP3 yeast inh | yeast expressing human NALP3, luminescence read-out | inhibition, % at 10 µM | actives 53% (n = 1,000) | AID 488794
tim10-1 confirm = confirmation of tim10-1 mutant yeast growth inhibitors; AID 463213; actives 56% (n = 7,400); inhibition, % at 20 µM; S. cerevisiae tim10-1 ts strain growth, BacTiter-Glo, 24 h; shares compounds with tim10-1 inh;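 active = inhibition of yeast growth at or above a set limit in either of two repeat tests at 20 µM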;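 also: tim10-1 mutant grown at permissive 25 °C to find synthetic lethal compounds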
tim10 confirm = TIM10 yeast growth inhibition, confirmed | S. cerevisiae tim10 strain growth, BacTiter-Glo luminescence, 24 h | actives 63% (n = 4,600) | shares compounds with TIM10 inh | inhibition, % at 10 µM;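 active = inhibition of yeast growth at or above a set limit in either of two replicates at 10 µM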; also: this counterscreen used the strain with wild-type TIM10
Large screens that a line does not name were inactive (follow-up assays come after a bar, where shown); ! = repeats disagree. This is a sample that favours compounds with a hit; in the whole collection about 4.1% have one here. Rule as the data show it, unless noted: active = inhibition above about 50%; inactive = the rest.

CCCn1c(C(C)NC(=O)c2ccccc2)nc2ccccc21 (stereo not given)	none (no result: TIM10 inh, NLRP3 yeast inh, tim10-1 inh, tim23-1 inh)
CSc1ccccc1NC(=O)CSc1nnc(CNC(=O)c2ccccc2F)n1C	none
CC(C)CC1(C)NC(=O)N(CC(=O)Nc2ccc3c(c2)CCC3)C1=O (stereo not given)	none
CCOc1ccc(-n2c(SCC(=O)Nc3ccc4c(c3)OCO4)nc3ccccc3c2=O)cc1	none
COC(=O)Cn1nc(-c2ccccc2)c2ccccc21	NALP1 inh 103, NLRP3 yeast inh 97 | NALP3 yeast conf 99 | Casp1-ASC yeast 99 | NALP3 retest 98
Cc1cc(C)c(S(=O)(=O)ON2C(=O)c3ccccc3C2=O)cc1C	TIM10 inh 44.7, tim10-1 inh 70.5 | tim10-1 confirm 60.2 | tim10 confirm 73.6
CCOc1cc(C(=O)Nc2ccccc2F)cc(Br)c1OCC	none
Cc1nnc(NC(=O)C2CC(=O)N(c3ccccc3)C2)s1 (stereo not given)	none
CS(=O)(=O)c1cccc(C(=O)OCC(=O)NCc2cccs2)c1	TIM10 inh 72.1 (no result: NALP1 inh) | tim10 confirm inactive
Cc1ccc(OCc2nc(-c3cccnc3)no2)cc1C	NLRP3 yeast inh 51 | NALP3 yeast conf 61 | Casp1-ASC yeast inactive | NALP3 retest inactive
CC(Oc1ccc(F)cc1)C(=O)Nc1nc(-c2ccccn2)cs1 (stereo not given)	NLRP3 yeast inh 55.3, tim10-1 inh 42.3 (no result: NALP1 inh) | NALP3 yeast conf 73.5 | Casp1-ASC yeast 82.2 | NALP3 retest 74.5 | tim10-1 confirm inactive
O=C(CN(C1CCCCC1)S(=O)(=O)c1ccc(F)cc1)Nc1ccc2c(c1)OCO2	NLRP3 yeast inh 50.9, tim10-1 inh 45.3 | NALP3 yeast conf 56.3 | Casp1-ASC yeast inactive | NALP3 retest inactive | tim10-1 confirm inactive
O=C(COC(=O)c1cncc(Br)c1)NCCC1=CCCCC1	none
CCc1nc(SCc2cccnc2)c2c(=O)n(C)c(=O)n(C)c2n1	NLRP3 yeast inh 53 (no result: NALP1 inh) | NALP3 yeast conf 68 | Casp1-ASC yeast 58 | NALP3 retest inactive
NC(=O)c1cc(S(=O)(=O)NCCc2ccc(Cl)cc2)cs1	none
CCCn1c(Cc2ccccc2)nnc1SC(C)C(=O)NC1CC1 (stereo not given)	none (no result: NALP1 inh)
CC(C)(C)c1ccc(-c2conc2N)cc1	TIM10 inh 42.8, NLRP3 yeast inh 58.8, tim10-1 inh 55.3 | NALP3 yeast conf 69.0 | Casp1-ASC yeast 65.5 | NALP3 retest inactive | tim10-1 confirm 41.0 | tim10 confirm 46.8
O=C(Nc1ccc(N2CCN(c3ccc(C(F)(F)F)cn3)CC2)nc1)c1cccs1	none
O=c1[nH]c(N/N=C/c2ccccc2)nc2ccccc12	TIM10 inh 40.9, tim10-1 inh 43.7 | tim10-1 confirm 38.4 | tim10 confirm inactive
O=C(CCN1CCN(c2ccccc2)CC1)c1ccc(Br)cc1	tim10-1 inh 44.7 | tim10-1 confirm inactive
O=C(O)c1ccc(N=Nc2c(O)ccc3ncccc23)cc1	NLRP3 yeast inh 55.3, tim10-1 inh 42.1 | NALP3 yeast conf 82.3 | Casp1-ASC yeast 54.3 | NALP3 retest 53.3 | tim10-1 confirm 34.0
CCOC(=O)c1cc(C(=O)c2cccs2)n2ccc(C(C)=O)cc12	TIM10 inh 50.0, NLRP3 yeast inh 54.0 | NALP3 yeast conf 51.0 | Casp1-ASC yeast 51.6 | NALP3 retest inactive | tim10 confirm 36.2
CCOc1ccc(N2CC(O)=C(c3ccccc3)C2=N)cc1	none
COC(=O)N/N=C/c1ccc([N+](=O)[O-])o1	none
O=C1/C(=C/c2ccco2)CCc2ccccc21	none
O=C(Nc1nnc(-c2ccco2)s1)C1CCCCC1	NLRP3 yeast inh 58.4 | NALP3 yeast conf inactive | Casp1-ASC yeast inactive | NALP3 retest inactive
CN1CCN(NC(=O)c2cn(-c3ccccc3)nc2-c2ccc(OC(F)F)cc2)CC1	none
Cc1ccccc1SCC(=O)OCC(=O)NCc1ccccc1	none (no result: NALP1 inh)
CN(C)c1cc2c(c(N(C)C)c1)C(=O)c1ccccc1C2=O	NLRP3 yeast inh 52.1, tim10-1 inh 44.1 | NALP3 yeast conf inactive | Casp1-ASC yeast 50.6 | NALP3 retest inactive | tim10-1 confirm 33.5
CCCSc1ccc2nc(-c3ccccc3)cn2c1	NLRP3 yeast inh 51.3, tim10-1 inh 44.9 | NALP3 yeast conf 60.9 | Casp1-ASC yeast 72.2 | NALP3 retest 60.8 | tim10-1 confirm inactive
COc1ccccc1OCC(=O)N/N=C1/SCC(=O)N1Cc1ccccc1	none
CCC1CCCCN1S(=O)(=O)c1ccc(NC(=O)c2nc(S(C)(=O)=O)ncc2Cl)cc1 (stereo not given)	tim10-1 inh 54 | tim10-1 confirm inactive
Cc1ccc(NC(=O)c2sc3nc(C)nc(N4CCN(c5ccccn5)CC4)c3c2C)c(C)c1	none
O=C(N/N=C/c1ccccc1[N+](=O)[O-])c1cnccn1	none
CC(C)(C)c1cnnn1-c1ccc(NC(=O)c2ccc3c(c2)OCO3)cc1	TIM10 inh 42, tim10-1 inh 44 | tim10-1 confirm inactive | tim10 confirm 34
CC(C)Cn1c(-c2ccccc2F)n[nH]c1=S	none
COc1c[nH]n(C2CCCCC2)c(=O)c1=O	TIM10 inh 40.3, NLRP3 yeast inh 57.0 | NALP3 yeast conf 77.4 | Casp1-ASC yeast 59.4 | NALP3 retest 67.0 | tim10 confirm inactive
Cc1ccc2oc(=O)c3cc(C(=O)N4CCN(C)CC4)sc3c2c1	none (no result: NALP1 inh)
NC(=NCCCCCCN=C(N)/N=C(\N)Nc1ccc(Cl)cc1)/N=C(\N)Nc1ccc(Cl)cc1	NLRP3 yeast inh 69.4, tim10-1 inh 66.4 | NALP3 yeast conf 74.2 | Casp1-ASC yeast 61.2 | NALP3 retest 51.5 | tim10-1 confirm 41.3!
CCCCCCCCCCCCCCCC[N+](C)(C)CC	NLRP3 yeast inh 65.0, tim10-1 inh 79.0 (no result: NALP1 inh) | NALP3 yeast conf 64.5 | Casp1-ASC yeast 62.0 | NALP3 retest 68.2 | tim10-1 confirm inactive
CCOC(=O)Cc1ccc2sc(-c3ccccc3)nc2c1	none
Fc1ccccc1-c1nc2ccccc2[nH]1	NLRP3 yeast inh 60 | NALP3 yeast conf 58 | Casp1-ASC yeast 54 | NALP3 retest 60
